Test results published in PubChem BioAssay (NCI).
Compounds without any hit were thinned out: in the full panel of roughly 79,000, 15% have a hit. Activity calls are given as the source filed them. No stated cut-off is given here; in the data, active means growth inhibition above about 70%; inactive means the rest.

Assays:
[1] = NCI Yeast Anticancer Drug Screen. Data for the rad50 strain (AID 155);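 further: 0% = growth of vehicle-only cultures of the same strain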; settings: S. cerevisiae rad50 strain growth inhibition, hits give high values
Method in brief: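 DNA repair mutant yeast, compound exposure, growth read-out; inhibition is taken relative to vehicle.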

[2] = NCI Yeast Anticancer Drug Screen. Data for the mec2-1 strain (AID 157); settings: S. cerevisiae mec2-1 strain, hits give high values
Method in brief: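 Mutant yeast (mec2-1) grown with compound; growth inhibition relative to vehicle control reported.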

[3] = NCI Yeast Anticancer Drug Screen. Data for the sgs1 mgt1 strain (AID 161);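 further: 0% = growth of cultures given vehicle only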; settings: S. cerevisiae sgs1 mgt1 strain, hits give high values
Method in brief: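 Compounds are added to genetically altered yeast, and growth is compared with cultures given vehicle alone to give percent inhibition.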

[4] = NCI Yeast Anticancer Drug Screen. Data for the cln2 rad14 strain (AID 165);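 further: 0% = growth equal to vehicle treated cultures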; settings: S. cerevisiae cln2 rad14 strain, hits give high values
Method in brief: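 Readout is yeast growth inhibition versus vehicle-treated controls, using a strain with cln2 and rad14 alterations exposed to compound.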

[5] = NCI Yeast Anticancer Drug Screen. Data for the bub3 strain (AID 167); settings: S. cerevisiae bub3 mutant strain, hits give high values
Method in brief: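 In this screen, a yeast mutant lacking normal mitotic checkpoint function is challenged with compound. Relative growth versus vehicle gives the inhibition value.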

[6] = NCI Yeast Anticancer Drug Screen. Data for the mlh1 rad18 strain (AID 175); settings: S. cerevisiae mlh1 rad18 strain growth inhibition, hits give high values
Method in brief: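 Genetically defined yeast (DNA repair-deficient) exposed to compounds; growth inhibition determined relative to vehicle.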

[7] = at 5.0 µM (retest, dose inferred, filed as 0.5)
[8] = at 50.0 µM (retest, dose inferred, filed as 5.0)

Measured: growth inhibition

CC(C(=O)N1C(=O)N(C(=O)C(C)C(O)c2ccccc2)C(c2ccccc2)C1c1ccccc1)C(O)c1ccccc1 (stereo not given)
inactive: [1]; [7] 3% | [2]; [7] -10% | [3]; [7] -9% | [4]; [7] 29% | [5]; [7] -18% | [6]; [7] 23%
active: [1]; [8] 91% | [1]; at 50.0 µM 89.2% | [2]; [8] 92% | [2]; at 50.0 µM 91.5% | [3]; [8] 91% | [3]; at 50.0 µM 91.9% | [4]; [8] 89% | [4]; at 50.0 µM 90.1% | [5]; [8] 96% | [5]; at 50.0 µM 88.2% | [6]; [8] 91% | [6]; at 50.0 µM 91.3%

CCOC(=O)c1c(SCC#N)n(-c2ccccc2)c(=S)n(-c2ccccc2)c1=O
active: [1]; at 50.0 µM 80% | [2]; at 50.0 µM 81.2% | [3]; at 50.0 µM 75.3% | [4]; [8] 77% | [4]; at 50.0 µM 78% | [5]; [8] 85% | [5]; at 50.0 µM 88.5% | [6]; [8] 81% | [6]; at 50.0 µM 75.2%
inactive: [1]; [7] 12% | [1]; [8] 35% | [2]; [7] -7% | [2]; [8] 39% | [3]; [7] -8% | [3]; [8] 48% | [4]; [7] -6% | [5]; [7] 1% | [6]; [7] -11%

CCOC(C)(OCC)C(N)c1ccccc1 (stereo not given)
inactive: [1]; [7] -15% | [1]; [8] -12% | [1]; at 50.0 µM 14.3% | [2]; [7] 10% | [2]; [8] -17% | [2]; at 50.0 µM 19.4% | [3]; [7] 6% | [3]; [8] 9% | [3]; at 50.0 µM -0.2% | [4]; [7] -1% | [4]; [8] 5% | [4]; at 50.0 µM -5.65% | [5]; [7] 6% | [5]; [8] 9% | [5]; at 50.0 µM -6.9% | [6]; [7] 2% | [6]; [8] 9% | [6]; at 50.0 µM 1.05%

CN(C)CCC(=O)[C@@]1(O)CC[C@H]2[C@@H]3CC=C4C[C@@H](O)CC[C@]4(C)[C@H]3CC[C@@]21C
inactive: [1]; [7] 25% | [1]; at 50.0 µM 44.1% | [2]; [7] 11% | [2]; [8] 63% | [3]; [7] 20% | [3]; at 50.0 µM 58.1% | [4]; [7] 8% | [4]; [8] 34% | [4]; at 50.0 µM -18% | [5]; [7] -1% | [5]; [8] 59% | [5]; at 50.0 µM 49.1% | [6]; [7] 16% | [6]; [8] 68% | [6]; at 50.0 µM 65.5%
active: [1]; [8] 70% | [2]; at 50.0 µM 75.4% | [3]; [8] 71%

CCOc1c(N=Nc2ccc(Cl)cc2)c(-c2ccccc2)nn1C(N)=S
active: [1]; [8] 90% | [1]; at 50.0 µM 93.4% | [2]; [8] 89% | [2]; at 50.0 µM 94.7% | [3]; [8] 92% | [3]; at 50.0 µM 93.9% | [4]; [8] 87% | [4]; at 50.0 µM 93.3% | [5]; [8] 92% | [5]; at 50.0 µM 92.4% | [6]; [8] 90% | [6]; at 50.0 µM 93.1%
inactive: [1]; [7] 3% | [2]; [7] -11% | [3]; [7] 18% | [4]; [7] -13% | [5]; [7] 1% | [6]; [7] 0%
